High-throughput results deposited in PubChem BioAssay by Broad Institute.
Only a sample is shown.
aSyn 5UTR act: Activators via SNCA 5'UTR binding, MLPCN; activity score, % (tested at 7.5 µM), hits read low; 300,000 compounds, 7.1% hits; alpha-synuclein 5'UTR reporter, activators screen; AID 1814, 2009; in the data active means activity score below about -60%
Starred values were filed as active, the others as inactive.

SMILES	aSyn 5UTR act
Cc1ccc(/C(N)=N/OC(=O)N2CCOCC2)cc1	-61.8*
C/C(=N\Nc1ccc(C(=O)O)cc1)c1ccc(-n2ccnc2)cc1	-70.2*
CCOC(=O)C(C)On1c(-c2ccccc2)nc2ccc([N+](=O)[O-])cc21 (stereo not given)	-192.0*
O=C1c2ccccc2C(=O)c2c1oc(C(F)(F)F)c2C(=O)c1ccccc1	100.9
Cc1ccc(-c2nc(C#N)c(NCC3CCCO3)o2)cc1 (stereo not given)	-88.2*
COc1ccc(C(=O)Nc2ccc(C3CC3(Cl)Cl)cc2)cc1 (stereo not given)	-95.1*
CCc1ccc2nc(N(CCCN(C)C)C(=O)c3ccc(S(=O)(=O)N(C)C4CCCCC4)cc3)sc2c1	55.0
Cc1ccc(C)c(OCC(=O)O/N=C(\N)c2ccccn2)c1	-130.8*
CC(C)(C)c1ccc(CSc2nc(N)cc(=O)[nH]2)cc1	-79.3*
O=C1N(c2ccccc2)C[C@@H]2C[C@@H](c3cc4ccccc4o3)N3CCC[C@@]123	-594.1*
CC(/C=C/c1ccccc1)=N\Nc1nc(C)cc(C)n1	-95.8*
CN(C(=O)COc1ccccc1C(=O)NCCc1ccccc1)c1ccccc1	-98.1*
COc1ccc(-c2coc3cc(OC(=O)N4CCOCC4)ccc3c2=O)cc1	-67.2*
CCOC(=O)CSc1nc2ccc(C)cc2cc1C#N	-172.0*
COc1cc(/C=N/NC(=Nc2ccc(C)cc2)c2nc3ccccc3s2)ccc1O	-148.5*
N#Cc1nc(COc2cccc(Cl)c2)oc1NCc1ccco1	-105.3*
O=C(N/N=C/c1ccc(Br)cc1)c1ccc(Br)o1	-206.9*
COC(=O)Cc1ccc(NC(=S)Nc2ccccn2)cc1	-62.7*
COc1ccc(CC(=O)Nc2ccc(-c3cn4ccc(C)cc4n3)cc2)cc1	-110.0*
Cc1ccc(NC(=O)c2ccccc2Cl)c(Cl)c1	-83.3*
Cc1cccc(CS(=O)(=O)c2ncc(Cl)c(C(=O)Nc3nnc(C(C)C)s3)n2)c1	-97.8*
CCCc1ccc(OCC(=O)Nc2cc(S(=O)(=O)CC)ccc2O)cc1	-170.6*
COc1ccccc1C(=O)Nc1cccc2cccnc12	-81.3*
CNC[C@H](Cc1ccccc1)NC[C@@H](Cc1cccc2ccccc12)NCCc1ccc(C)cc1	122.9
Cc1ccccc1C(=O)NCC(=O)c1ccccc1	-135.0*
SMILES	aSyn 5UTR act
Nc1cc(Cl)ccc1Oc1ccc2ccccc2c1	-138.4*
CCc1nnc(NC(=O)c2cccc(NC(=O)C(C)C)c2)s1	-81.3*
CC(=O)c1cnc2c(-c3ccccc3)cnn2c1C	-68.2*
Cc1ccn2cc(-c3cccc(NC(=O)C(C)C)c3)nc2c1	-107.1*
Cc1ccc2nc(-c3ccc(-c4ccccn4)s3)cn2c1	-111.1*
Cc1ccc2c(Cl)c(C(=O)NCCc3ccccc3)sc2c1	-165.8*
CCc1c(C(=O)OCc2ccccc2)[nH]c(C)c1C	-116.9*
Cc1ccc(Oc2ccc(NC(=O)c3ccco3)cc2)cc1	-123.2*
CC(=O)Nc1nc(-c2ccc3c(c2)OCO3)cs1	-129.9*
O=C1NCCN/C1=C\C(=O)c1ccc(Cl)cc1	-108.7*
COc1ccc(C(=O)N/N=C/C(=O)c2ccccc2)cc1	-133.1*
O=C(Nc1cccc([N+](=O)[O-])c1)c1ccc2c(c1)OCCO2	-124.0*
O=c1c2ccccc2oc2ccc(Oc3ccccc3)cc12	-122.5*
O=C(NCc1ccccn1)Nc1ccc(Br)cc1Cl	-72.3*
O=C(CCCN1C(=O)/C(=C/c2ccccc2Cl)SC1=S)NNC(=O)c1ccccc1Cl	100.3
Brc1cccc(Nc2nc(-c3cccnc3)cs2)c1	-150.3*
COc1cc(C)ccc1OCCOc1c(C)cccc1Cl	-108.2*
COc1ccc(N=Cc2c(O)c3ccccc3n2C(C)=O)cc1	-131.5*
O=C(COC(=O)c1ccccc1Br)NCCC1=CCCCC1	-64.4*
COc1ccc(-n2ncc3c(N4CCC(C(N)=O)CC4)ncnc32)cc1	-124.1*
CC1(C)Nc2ccccc2C(=O)N1c1ccc(Br)cc1	-84.0*
O=C(Nc1nc2c(s1)CN(Cc1ccccc1)CC2)C1CCC1	-107.7*
COC1c2ccccc2C(=O)N1CCc1ccc(Cl)cc1 (stereo not given)	-73.4*
COc1ccc2cc3c(N)c(C(=O)NCc4ccco4)sc3nc2c1	-191.7*
CC(C)(C)c1ccc(NC(=O)c2ccc(=O)[nH]n2)cc1	-101.9*
SMILES	aSyn 5UTR act
C(=N\Nc1ccccn1)/c1c[nH]c2ccccc12	-114.4*
O=C(COc1ccccc1[N+](=O)[O-])Nc1ccc2c(c1)OCO2	-132.9*
COc1ccc(C)cc1N=Nc1ccc(O)c2ncccc12	67.6
O=C(Nc1ncc(Cc2ccccc2Cl)s1)C1CCCO1 (stereo not given)	-89.3*
CC1(C)CNc2cc(N)ccc2S1	-73.5*
CCOC(=O)c1ccc(-c2ccc(C=O)o2)cc1	-146.3*
COc1ccc(-c2nc3cc(NC(=O)Cc4ccc(OC)c(OC)c4)ccc3o2)cc1	-69.3*
CCc1nc(-c2cc3ccc(C)cc3[nH]c2=O)no1	-84.3*
COc1ccc(CC(=O)Nc2ccc(-c3cn4ccccc4n3)cc2)cc1OC	-85.9*
CCOC(=O)c1sc(N/N=C/c2ccccc2)nc1C	-207.1*
O=c1[nH]c2ccccc2nc1-c1ccc(Cl)cc1	-72.4*
O=[N+]([O-])c1ccc(NNC(=S)Nc2ccc(F)cc2)cc1	-157.2*
Cc1ccc(NC(=O)NCc2ccc3c(c2)OCO3)cc1C	-79.0*
COc1cc(/C=N/NC(=O)c2cccc(C)c2)ccc1OCC(=O)Nc1ccccc1	-127.6*
CCc1ccc(NC(=O)c2ccccc2SC)cc1	-177.4*
COc1cc(/C=N/Nc2ccc(C(=O)O)cc2)cc(OC)c1OC	-147.9*
Cc1ccc(N/C=C/C(=O)c2ccco2)c(O)c1	-158.4*
CCCOC(=O)c1ccc(NC(=O)C2C3CCC(C3)C2C(=O)O)cc1 (stereo not given)	-85.3*
CCCc1cc2c(=O)c(-c3ccc4c(c3)OCCO4)coc2cc1OS(C)(=O)=O	-221.6*
COc1cccc(C2=CC(c3ccc(N(C)C)cc3)n3ncnc3N2)c1 (stereo not given)	-71.5*
O=C(/C=C\c1ccc(-c2ccccc2)o1)c1ccccc1	-61.7*
COCCN(C(=O)COC(=O)/C=C/c1ccccc1Cl)c1c(N)n(Cc2ccccc2)c(=O)[nH]c1=O	-91.9*
O=C(c1ccco1)N1CCN(c2ncnc3c2cnn3-c2ccccc2)CC1	-94.3*
CC(=O)Nc1nc(C)c(-c2csc(Nc3ccccn3)n2)s1	-114.5*
Cn1c(=O)[nH]c2cc3ccccc3cc21	61.9
SMILES	aSyn 5UTR act
O=C(Nc1ccc(-c2nc3cccnc3s2)cc1)C1CCCO1 (stereo not given)	87.3
COc1ccc(/C=C/C(=O)Oc2cccc(/C=N/NC(=O)Cc3ccc(Br)cc3)c2)cc1	-80.3*
COc1cc(OC)cc(C(=O)N=c2sc3ccccc3n2C)c1	-149.4*
Cc1nc(NC(=O)c2ccc(F)cc2)nc2cc3c(cc12)OCO3	-119.6*
CCOC(=O)c1c(NC(=O)CSc2nc3ccccc3[nH]2)sc2c1CC(C)(C)NC2(C)C	-100.9*
CCN(CC)C(=O)Oc1ccc2c(=O)c(-c3ccc(OC)cc3)coc2c1	-125.2*
CCc1ccc(C(=O)N/N=C(\C)c2ccncc2)s1	-93.2*
O=C(Nc1ccc(Cl)cc1)c1csc(Cc2ccccc2)n1	-71.8*
S=C(NNc1ccc2ccccc2c1)NC1CCCCC1	-216.5*
